{"source": "ChEMBL document CHEMBL4513216", "about": "“Probing the Open Global Health Chemical Diversity Library for Multistage-Active Starting Points for Next-Generation Antimalarials” (ACS Infect Dis, 2020)", "note": "The campaign covered roughly 69,000 compounds. About 8,600 (12%) showed an effect of 50% or more. The sample holds strong results, similar compounds and a random draw of the others, so the mix is not that of the screen."}
{"system": "Plasmodium berghei", "assay": "Screen against P. berghei liver stage (PbLuc), transformed with Luciferase, at 10uM", "assay_type": "functional, HepG2", "settings": "tested at 10 uM", "units": {"INHIBITION": "%"}}
{"smiles": "Cc1cnn(CC2CCCN2C(=O)c2ccc(F)c(F)c2)c1", "note": "(stereo not drawn)", "INHIBITION": -63.3}
{"smiles": "COC1(CNC(=O)c2ccoc2)CCSC1", "note": "(stereo not drawn)", "INHIBITION": 14.2}
{"smiles": "CNC(=O)[C@@H](c1ccccc1F)N1CCC[C@H]1C(=O)NC1CC1", "INHIBITION": 0.734}
{"smiles": "CO[C@@H]1CCN(C(=O)Cc2ccc(F)cc2)[C@@H]1Cc1cccnc1", "INHIBITION": 55.4}
{"smiles": "CCc1ccc(C2COCCN2C(=O)Nc2cc(C)on2)o1", "note": "(stereo not drawn)", "INHIBITION": -107}
{"smiles": "Cc1nc(CCCNC(=O)c2cc(F)ccc2O)n[nH]1", "INHIBITION": 46.6}
{"smiles": "Cc1noc2ncc(C(=O)NCC3CCS(=O)(=O)C3)cc12", "note": "(stereo not drawn)", "INHIBITION": -49.1}
{"smiles": "COCCNC(=O)c1cc(COc2cncc(Cl)c2)on1", "INHIBITION": 25.8}
{"smiles": "COCCc1noc(CN2C(=O)OC[C@@H]2C(C)C)n1", "INHIBITION": 55.9}
{"smiles": "Cc1ccc(NC(=O)NCC(c2cnn(C)c2)N(C)C)c(C)c1", "note": "(stereo not drawn)", "INHIBITION": 57.7}
{"smiles": "CCCc1noc(C2CC(=O)N(C(C)(C)C)C2)n1", "note": "(stereo not drawn)", "INHIBITION": 31.9}
{"smiles": "CC(C)N1CCc2c(c(COc3cncnc3)nn2CC2CC2)C1", "INHIBITION": 2.4}
{"smiles": "O=C(c1cocn1)N1CCC[C@]2(C[C@@H](Oc3ncccc3F)CO2)C1", "INHIBITION": -26.5}
{"smiles": "Cn1cc(C(=O)NCC(Cc2cccc(F)c2)N2CCCCC2=O)nn1", "note": "(stereo not drawn)", "INHIBITION": 6.83}
{"smiles": "Cc1nonc1C1CCCN1Cc1ccc(C(=O)Nc2nccs2)cc1", "note": "(stereo not drawn)", "INHIBITION": 56.6}
{"smiles": "CC(C)C(=O)N1CCCC2(CCCN2CC2CCCC2)C1", "note": "(stereo not drawn)", "INHIBITION": -26.5}
{"smiles": "CC1(C)Cc2ccc(C(=O)NC3CCS(=O)(=O)C3)c(O)c2O1", "note": "(stereo not drawn)", "INHIBITION": 36.8}
{"smiles": "c1ccc2nc(N3CCCC3)c(NCc3nnc4n3CCC4)nc2c1", "INHIBITION": 16.1}
{"smiles": "CC(C)N1CCC(CC(=O)N2CCN(Cc3nccn3C)CC2)CC1", "INHIBITION": 58.5}
{"smiles": "CC(C#N)CN(C)Cc1nc2c(cnn2C)c(=O)[nH]1", "note": "(stereo not drawn)", "INHIBITION": 5.72}
{"smiles": "CC(C)CNC(=O)c1cn(C(C)C)cc2c(=O)[nH]nc1-2", "INHIBITION": 36.8}
{"smiles": "CN(Cc1cccc(C(N)=O)c1)c1ncc(C#N)cc1Cl", "INHIBITION": 61.1}
{"smiles": "O=c1c2ccc(Cl)cc2ncn1CCCN1CCCCC1CO", "note": "(stereo not drawn)", "INHIBITION": 22.9}
{"smiles": "COc1cc(CN(C)CCc2ccncc2)c(SC)cc1OC", "INHIBITION": 32.7}
{"smiles": "Cc1noc(C)c1CN1C[C@H](OCC2CCN(C)CC2)[C@H]2COC[C@H]21", "INHIBITION": -12.2}
{"smiles": "Cc1ccc(C(=O)N2CCN(CCCSCC#N)CC2)cc1F", "INHIBITION": 5.41}
{"smiles": "COC1COC2(CCN(S(=O)(=O)c3ccc(F)cc3)CC2)C1", "note": "(stereo not drawn)", "INHIBITION": 32.1}
{"smiles": "CCOC(C)c1nc(CNc2cccc(Cl)c2OC)cs1", "note": "(stereo not drawn)", "INHIBITION": -3.08}
{"smiles": "Cc1cnc(N2CCC3(CC(=O)N(Cc4csc(C)n4)C3)C2)nc1", "note": "(stereo not drawn)", "INHIBITION": 54.7}
{"smiles": "CN(CCCc1ccccc1)C(=O)CCc1nc(-c2nnc[nH]2)no1", "INHIBITION": 22}
{"smiles": "CN(C)C(=O)COCC1CN(Cc2ccoc2)Cc2nnn(C)c21", "note": "(stereo not drawn)", "INHIBITION": -3.24}
{"smiles": "Cc1ccc(C(=O)NCCN2CCOCC2)c(=O)[nH]1", "INHIBITION": -14.1}
{"smiles": "Cc1cc(C)cc(N(CCC#N)C(=O)CN2CCCC2c2cccs2)c1", "note": "(stereo not drawn)", "INHIBITION": 6.54}
{"smiles": "Cc1ncc(CN(C)Cc2nc3cc(Cl)ccc3n2C)s1", "INHIBITION": 74}
{"smiles": "O=C1CCc2cc(S(=O)(=O)NC(=O)c3ccc4c(c3)COC4)ccc2N1", "INHIBITION": 62.9}
{"smiles": "CCCN1CCCC2(CCN(Cc3cncn3C3CCCC3)C2)C1=O", "note": "(stereo not drawn)", "INHIBITION": 21.2}
{"smiles": "O=C(C1CC(F)(F)C1)N1C[C@@H]2CN(Cc3ccsc3)CCO[C@@H]2C1", "INHIBITION": 41.6}
{"smiles": "Cc1nc(CNCc2c(C(C)C)nn(C)c2N2CCOCC2)cs1", "INHIBITION": 49.6}
{"smiles": "Cn1ccnc1CCC1CCCCN1Cc1cnc(N2CCCC2)nc1", "note": "(stereo not drawn)", "INHIBITION": -25}
{"smiles": "O=C(Cc1cccs1)NCC1(O)CCSCC1", "INHIBITION": -24.5}
{"smiles": "CC(C)c1nn(C)c(N(C)C)c1CNCc1ccc(CO)c(F)c1", "INHIBITION": 23.7}
{"smiles": "COc1ccc(CN2CCC3(CC(=O)N(c4cncnc4)C3)C2)cc1", "note": "(stereo not drawn)", "INHIBITION": 42.6}
{"smiles": "CCCS(=O)(=O)N1CC[C@H]2OCC[C@@]2(c2nnc(C)o2)C1", "INHIBITION": 55.5}
{"smiles": "CN(C)Cc1cnc2n1CCN(C(=O)NCc1ccccc1)CC2", "INHIBITION": 21.6}
{"smiles": "O=C(NC1CC1)C1CCc2nnc(C3CC3)n21", "note": "(stereo not drawn)", "INHIBITION": 53.2}
{"smiles": "COc1ncccc1CNC1CCc2c(ccc(=O)n2C)C1", "note": "(stereo not drawn)", "INHIBITION": 60.2}
{"smiles": "OCCNc1cc(-c2ccncc2)ncn1", "INHIBITION": 47.1}
{"smiles": "Cn1cc(-c2cc(C(F)F)n3nc(CCC(=O)O)nc3n2)cn1", "INHIBITION": -24.1}
{"smiles": "CC(Cn1cnc2cn(C)nc2c1=O)Oc1cccnc1", "note": "(stereo not drawn)", "INHIBITION": 52.6}
{"smiles": "CN(CC1COc2ccccc2O1)C(=O)C1=NN(C)C(=O)CC1", "note": "(stereo not drawn)", "INHIBITION": 25.7}
{"smiles": "Cc1ccc(S(=O)(=O)N2CC[C@@H](O)C2)c(F)c1", "INHIBITION": 2.25}
{"smiles": "CNS(=O)(=O)c1cnccc1N1CCN(C(C)C)CC1", "INHIBITION": -5.26}
{"smiles": "COc1ncccc1C(=O)N1CCCC1c1nc(-c2ccccc2)n[nH]1", "note": "(stereo not drawn)", "INHIBITION": 47.6}
{"smiles": "Cc1cc(NC(=O)C(C)Cn2cncn2)no1", "note": "(stereo not drawn)", "INHIBITION": -1.445}
{"smiles": "CCNC(=O)c1sccc1N(C)S(=O)(=O)c1ccc(Cl)cc1", "INHIBITION": 26.7}
{"smiles": "Cc1nn(C)c(C)c1C(=O)N1CCN(C(=O)CC2CCCCC2)CC1", "INHIBITION": 39.4}
{"smiles": "Cc1nn(C)cc1CN(C)C(=O)c1cccnc1", "INHIBITION": -13.6}
{"smiles": "CS(=O)(=O)NC1CCCN(C(=O)COCc2ccccc2)C1", "note": "(stereo not drawn)", "INHIBITION": -75.98}
{"smiles": "CC(C)(C)c1n[nH]c(C2CN(Cc3nnc(C4CCC4)o3)CCO2)n1", "note": "(stereo not drawn)", "INHIBITION": -38.2}
{"smiles": "Cc1occc(=O)c1OCC(=O)N1CCN(c2cccc(Cl)c2)CC1", "INHIBITION": -5.77}
{"smiles": "NC(=O)c1c(NC(=O)CCCC(=O)O)sc2c1CCc1ccccc1-2", "INHIBITION": 33}
{"smiles": "CC1N(CC2CC2)C(=O)COC12CCN(C(=O)c1ccncc1)CC2", "note": "(stereo not drawn)", "INHIBITION": 48.2}
{"smiles": "O=C(c1ccc2ncsc2c1)N1CCC(C(=O)O)(n2cccn2)CC1", "INHIBITION": -0.529}
{"smiles": "CN(C(=O)c1ccn(C)n1)[C@@H]1CCC[C@@H](Oc2ccccc2)[C@@H]1O", "INHIBITION": 35.2}
{"smiles": "Cc1ccc(CC2CCCN(S(C)(=O)=O)C2)nc1", "note": "(stereo not drawn)", "INHIBITION": 21.9}
{"smiles": "Cc1[nH]ccc1C(=O)NC1CCC(N2C(=O)CCC2=O)CC1", "note": "(stereo not drawn)", "INHIBITION": -86.5}
{"smiles": "Cc1n[nH]c(C)c1-c1cnc(CC2CCCN(S(C)(=O)=O)C2)cn1", "note": "(stereo not drawn)", "INHIBITION": -38.2}
{"smiles": "COc1cc(CNC2CCCN(c3ncccn3)C2)cc2c1OCO2", "note": "(stereo not drawn)", "INHIBITION": -34.8}
